Several values for one entry are separate records, joined by “and”; a condition that tells them apart may be missing. Equal values may be shown once. Results filed as inconclusive are left out. Values without a mark were called inactive. Activity calls are given as the source filed them. Calls come from the whole dose curve; as a rule, active = well fitted inhibition curve with a large enough effect; inconclusive = small, poorly fitted or top-dose-only effect; inactive = flat fitted curve, though single readings scatter.

The source of these data is PubChem BioAssay AID651605 (National Center for Advancing Translational Sciences (NCATS), 2012).

Chain of Ubiquitin carboxyl-terminal hydrolase 1 (Homo sapiens) (O94782 whole entry, looked up): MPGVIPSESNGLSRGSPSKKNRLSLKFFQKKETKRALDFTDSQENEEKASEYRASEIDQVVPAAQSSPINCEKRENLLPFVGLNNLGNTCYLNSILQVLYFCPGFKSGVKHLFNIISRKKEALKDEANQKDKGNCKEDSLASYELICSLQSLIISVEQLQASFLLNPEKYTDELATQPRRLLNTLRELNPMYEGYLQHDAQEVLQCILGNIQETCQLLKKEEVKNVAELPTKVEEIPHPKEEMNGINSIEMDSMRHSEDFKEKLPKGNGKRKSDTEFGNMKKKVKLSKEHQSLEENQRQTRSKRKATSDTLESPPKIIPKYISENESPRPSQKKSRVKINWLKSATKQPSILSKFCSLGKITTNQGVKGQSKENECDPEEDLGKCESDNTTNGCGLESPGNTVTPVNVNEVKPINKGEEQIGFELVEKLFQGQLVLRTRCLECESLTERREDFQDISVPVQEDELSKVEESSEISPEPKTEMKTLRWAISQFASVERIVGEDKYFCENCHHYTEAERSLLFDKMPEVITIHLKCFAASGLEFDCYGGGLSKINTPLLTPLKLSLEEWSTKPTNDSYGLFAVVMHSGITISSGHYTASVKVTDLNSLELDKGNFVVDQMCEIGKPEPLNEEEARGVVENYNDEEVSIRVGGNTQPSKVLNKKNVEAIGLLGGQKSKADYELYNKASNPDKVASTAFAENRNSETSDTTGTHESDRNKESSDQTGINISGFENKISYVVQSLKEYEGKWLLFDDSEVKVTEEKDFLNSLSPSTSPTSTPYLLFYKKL

This assay concerns the target Ubiquitin carboxyl-terminal hydrolase 1 (Homo sapiens) (UniProt O94782). Put plainly: Inhibitors of USP1/UAF1: SAR in Primary Assay. The settings on record: Recombinant USP1/UAF1, Ub-Rhodamine cleavage fluorescence; series mostly up to 57.1 µM; activity change, negative = inhibition: at the top concentration. From the text:
Deubiquitinating enzymes (DUBs) are a class of enzymes that can cleave isopeptide bond formed between the C-terminal carboxylate of ubiquitin and a lysine side-chain amino group on the target protein. Among them, ubiquitin specific proteases (USPs) constitute the largest DUB family. Human USPs are emerging as promising targets for pharmacological intervention because of their connection to a number of human diseases, including prostate, colon and breast cancer (1, 2), pediatric acute lymphoblastic leukemia (3), and familial cylindromatosis (4). The advantage of inhibiting USPs lies in the potential specificity of therapeutic intervention that can lead to better efficacy and reduce nonspecific side effects. In a collaboration between the University of Delaware and the NIH Chemical Genomics Center, a high-throughput screen assay was developed to screen for USP1/UAF1 inhibitors (5). This assay was used to test the analogs that were synthesized based on SAR around the original hit. NIH Chemical Genomics Center [NCGC] NIH Molecular Libraries Probe Centers Network [MLPCN] MLPCN Grant: DA030552-01 Assay Submitter (PI): Zhihao Zhuang, University of Delaware 1. Priolo, C., et al. (2006) The isopeptidase USP2a protects human prostate cancer from apoptosis. Cancer Res 66, 8625-8632 2. Popov, N., et al. (2007) The ubiquitin-specific protease USP28 is required for MYC stability. Nat Cell Biol 9, 765-774 3. De Pitta, C., et al. (2005) A leukemia-enriched cDNA microarray platform identifies new transcripts with relevance to the biology of pediatric acute lymphoblastic leukemia. Haematologica 90, 890-898 4. Kovalenko, A., et al. (2003) The tumour suppressor CYLD negatively regulates NF-kappaB signalling by deubiquitination. Nature 424, 801-805 5. Chen, J., et al. (2011) Selective and cell-active inhibitors of the USP1/ UAF1 deubiquitinase complex reverse cisplatin resistance in non-small cell lung cancer cells. Chem Bio 18(11):1390-400.
3 microliters of reagents (buffer in columns 3 and 4 as negative control and 1nM USP1/UAF1 complex in columns 1, 2, and 5-48) are dispensed into Greiner black solid bottom 1536-well assay plates. Compounds are then transferred via Kalypsys pin tool equipped with 1536-pin array (10nl slotted pins, V&P Scientific, San Diego, CA). Following an incubation step of 15 min at room temperature, 1ul of Ub-Rho substrate (150nM final concentration) is added to initiate the reaction. The plates are immediately centrifuged at 1000 rpm for 15 seconds, and subsequently transferred to a ViewLux high-throughput CCD imager (PerkinElmer) wherein kinetic measurements of fluorescence are acquired using 480 nm excitation/540 nm emission filter set (6 reads every 60 seconds, see Table 1). All reagents are diluted in an assay buffer consisting of 50mM HEPES (pH 7.8), 0.5mM EDTA, 0.1 mg/ml BSA, 1mM TCEP, and 0.01% Tween-20.
As to `FC(F)(F)c1ccc(-c2ccc(CNc3nc(-c4ccccc4C(F)(F)F)nc4ccccc34)cc2)cn1`, the Potency was 4290 nM (active).
The same measure, in the same setting: in the case of `CC(C)c1ccccc1-c1ncc(N)c(NCc2ccc(-c3cccnc3)cc2)n1` it was 271 nM (active).
With `Cc1cnc(-c2ccccc2C(C)C)nc1NCc1ccc(-c2cccnc2)cc1`, the Potency was 68.1 nM (active).
With `Nc1nc(NCc2ccc(-c3cccnc3)cc2)c2ccccc2n1`, the “activity change, negative = inhibition” value was -16.9%.
Regarding `Cc1cnc(-c2ccccc2C(C)C)nc1N(C)Cc1ccc(-c2cccnc2)cc1`, the Potency is 681 nM (active).
Same read-out and setting: in the case of `COc1cnc(-c2ccccc2C(C)C)nc1NCc1ccc(-c2cccnc2)cc1` it was 42.9 nM (active).
As for `FC(F)(F)c1ccccc1-c1nc(NCc2ccc(N3CCOCC3)cc2)c2ccccc2n1`, the Potency is 7640 nM (active).
On the same count and under the same terms, for `Cc1cnc(-c2ccccc2C2CC2)nc1NCc1ccc(-c2cccnc2)cc1` the value was 341 nM (active).
In the case of `c1cncc(-c2ccc(CNc3nc(N4CCOCC4)nc4ccccc34)cc2)c1`, the “activity change, negative = inhibition” value is -18.2%.
With `CC(C)c1ccccc1-c1nc(NCc2ccc(-c3cccnc3)cc2)c2ccsc2n1`, the Potency was 242 nM (active).
On the same count and under the same terms, in the case of `Cc1cnc(-c2ccccc2C(C)C)nc1NCC1CN(c2cccnc2)C1` it was 6810 nM (active).
On the same count and under the same terms, for `CC(C)c1ccccc1-c1ncc(F)c(NCc2ccc(-n3ccnn3)cc2)n1` the value was 17.1 nM (active); for `Cc1cnc(-c2ccccc2C(C)C)nc1NCc1cccs1`, 215 nM (active).
The same measure, in the same setting: in the case of `Cc1cnc(-c2ccccc2C(F)F)nc1NCc1ccc(-c2cccnc2)cc1` it was 341 nM (active).
On to `CC(C)c1ccccc1-c1nc(NCc2ccc(-c3cccnc3)cc2)c2cccn2n1`, for which the Potency is 215 nM (active).
The same measure, in the same setting: for `FC(F)(F)c1ccccc1-c1nccc(NCc2ccc(-c3cccnc3)cc2)n1` the value was 541 nM (active); for `CC(C)c1ccccc1-c1nc2c(c(NCc3ccc(-c4cccnc4)cc3)n1)CCNC2`, 482 nM (active).
Still for that read-out and setting: for `CC(C)c1ccccc1-c1nc(NCc2ccc(-c3cccnc3)cc2)c2sccc2n1` the value was 121 nM (active).
Turning to `Fc1cnc(-c2ccccc2C(F)F)nc1NCc1ccc(-c2ccn[nH]2)cc1`, the Potency was 1520 nM (active).
Still for that read-out and setting: in the case of `FC(F)(F)c1ccccc1-c1nc2c(c(NCc3ccc(-c4cccnc4)cc3)n1)CCC2` it was 681 nM (active); in that of `N#Cc1c(-c2ccccc2C(F)(F)F)nc2ccccc2c1NCc1ccc(-c2cccnc2)cc1`, 9610 nM (active).
The same measure, in the same setting: for `COc1ccccc1-c1nc(NCc2ccc(-c3cccnc3)cc2)c2ccccc2n1` the value was 681 nM (active); for `Cc1cnc(-c2ccccc2C(C)C)nc1NCc1ccc(-c2nn[nH]n2)cc1`, 3830 nM (active); for `Cc1cnc(-c2ccccc2C(C)C)nc1NCc1ccc(-c2ccc(F)nc2)cc1`, 60.7 nM (active).
Take `CC(Nc1nc(-c2ccccc2C(F)(F)F)nc2ccccc12)c1ccc(-c2ccccc2)cc1` (stereo not given): the Potency is 4820 nM (active).
Same read-out and setting: in the case of `CC(C)c1ccccc1-c1ncc(F)c(NCc2ccc(-c3cccnc3)s2)n1` it was 242 nM (active); in that of `CC(C)c1ccccc1-c1ncc(F)c(NCC2CCN(c3cnccn3)C2)n1` (stereo not given), 4290 nM (active).
As to `FC(F)(F)c1ccc(-c2nc(NCc3ccc(-c4ccnc(C(F)(F)F)c4)cc3)c3ccccc3n2)cc1`, the “activity change, negative = inhibition” value was -12.9%.
For `Fc1cnc(-c2ccccc2C(F)F)nc1NCC1CCN(c2cnccn2)C1` (stereo not given), the Potency is 21500 nM (active).
The same measure, in the same setting: for `Fc1cnc(-c2ccccc2C(F)F)nc1NCc1ccc(-n2ccnn2)cc1` the value was 1210 nM (active); for `Cc1cnc(-c2ccccc2CO)nc1NCC1CCN(c2cccnc2)CC1`, 7640 nM (active).
In the case of `CC(C)c1ccccc1-c1ncc(F)c(NC2(c3ccc(-c4cccnc4)cc3)CC2)n1`, the Potency is 38.3 nM (active) and 34.1 nM (active).
Same read-out and setting: in the case of `FC(F)c1ccccc1-c1nc(NCc2ccc(-c3cccnc3)cc2)c2ccccc2n1` it was 1360 nM (active).
Still for that read-out and setting: in the case of `CC(C)c1ccccc1-c1ncc(F)c(NCC2CCN(c3cccnc3)CC2)n1` it was 96.1 nM (active); in that of `N#Cc1cccc(-c2ccc(CNc3nc(-c4ccccc4C(F)(F)F)nc4ccccc34)cc2)c1`, 2710 nM (active); in that of `Cc1ccc(N2CCC(CNc3nc(-c4ccccc4C(C)C)ncc3F)CC2)cn1`, 96.1 nM (active).
As to `CC(C)c1ccccc1-c1nccc(NCc2ccc(-c3cccnc3)cc2)n1`, the Potency is 121 nM (active).
On the same count and under the same terms, for `Cc1cnc(-c2ccccc2C(C)(C)C)nc1NCc1ccc(-n2ccnn2)cc1` the value was 136 nM (active); for `Cc1ccc(N2CCC(CNc3nc(-c4ccccc4C(C)C)ncc3C)CC2)cn1`, 171 nM (active) and 60.7 nM (active); for `Cc1cnc(-c2ccccc2C(C)C)nc1NCc1ccc(-c2cccc(S(N)(=O)=O)c2)cc1`, 215 nM (active).
